Test results reported in PubChem BioAssay (NCI).
The panel holds about 83,000 compounds, 20% with a hit somewhere; the sample as a whole holds those more often.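 Each cell line was grown in a 96-well plate and treated with one concentration of compound for 48 hours. Values below 10 were considered active.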 Unmarked numbers belong to inactive results. Activity calls are given as the source filed them.

How the values were obtained:
Assay in all cases: NCI-60 one-dose screen, 48 h (100 = growth as untreated, 0 = no growth, -100 = all killed)
[1] = test system: SR leukemia; settings: 10 µM unless noted
[2] = test system: RPMI-8226 leukemia; settings: 10 µM unless noted
[3] = test system: OVCAR-8 ovarian; settings: 10 µM unless noted
[4] = test system: OVCAR-5 ovarian; settings: 10 µM unless noted
[5] = test system: OVCAR-4 ovarian; settings: 10 µM unless noted
[6] = test system: SK-OV-3 ovarian; settings: 10 µM unless noted
[7] = test system: IGROV1 ovarian; settings: 10 µM unless noted
[8] = test system: OVCAR-3 ovarian; settings: 10 µM unless noted
[9] = test system: HS 578T breast; settings: 10 µM
[10] = test system: NCI/ADR-RES ovarian; settings: 10 µM unless noted
[11] = test system: T-47D breast; settings: 10 µM unless noted
[12] = test system: BT-549 breast; settings: 10 µM unless noted
[13] = test system: MDA-MB-435 melanoma; settings: 10 µM unless noted
[14] = test system: SW-620 colon; settings: 10 µM unless noted
[15] = test system: HCT-116 colon; settings: 10 µM unless noted
[16] = test system: HCC-2998 colon; settings: 10 µM unless noted
[17] = test system: KM12 colon; settings: 10 µM unless noted
[18] = test system: MCF7 breast; settings: 10 µM unless noted

Row | Compound | growth [1] | growth [2] | growth [3] | growth [4] | growth [5] | growth [6] | growth [7] | growth [8] | growth [9] | growth [10] | growth [11] | growth [12] | growth [13] | growth [14] | growth [15] | growth [16] [%] | growth [17] | growth [18]
1 | O=C1Nc2ccccc2/C1=C/c1c[nH]c2ccccc12 | 77.5% | 77.1% | 84.9% | 105% | 71.7% | 95.7% | 2.73% (active) | 93.5% | 67.6% | 89.6% | 68.3% | 73.5% | 92.3% | 100% | 79.2% | 98.6 | 23.1% | –
2 | CC(C)CC(NC(=O)OCC1c2ccccc2-c2ccccc21)C(=O)O (stereo unspecified) | 93.7% | 101% | 122% | 101% | 102% | 95% | 91% | 115% | 115% | 107% | 95.8% | 97% | 93.7% | 116% | 103% | 112 | 106% | 89.4%
3 | COc1cc(OC)cc(-c2n/c(=C\c3c(O)[nH]c4ccc(Cl)cc34)cc3c2=Nc2ccccc2-3)c1 | 23.5% | 71.2% | 54.5% | 114% | 16.1% | 114% | -21.3% (active) | 69.7% | 90.4% | 81.6% | 84.9% | 97.2% | 99.3% | -1.36% (active) | 2.45% (active) | 103 | 22.8% | 24.3%
4 | COc1c(C(=O)/C=C/c2ccc(C)o2)c(O)cc2occc12 | 42.8% | 82.5% | 84.8% | 107% | 80.9% | 88.6% | 69.3% | 47.6% | 65.8% | 52.2% | 66.6% | 67.5% | -28.3% (active) | 32.1% | 52.8% | 79.4 | 45.4% | 38.5%
5 | CN1CCN(Cc2ccc(NC(=O)c3cnc(F)c(C#Cc4cnc(N)c5ncccc45)c3)cc2C(F)(F)F)CC1 | 13.4% | 18.2% | 29.6% | 37.2% | 16.6% | 3.65% (active) | 13.9% | 46.2% | -10.1% (active) | 29.9% | 30.3% | 41.9% | 10.2% | 8.66% (active) | 7.2% (active) | – | 11.2% | 42.6%
6 | CCN(C)CCCOc1ccc(/C(=C(\C)Cc2cccc(OC)c2)c2ccc(OC(C)=O)cc2)cc1 | -8.45% (active) | 102% | 105% | 99.6% | 103% | 93.7% | 102% | 105% | 94% | 101% | 75.6% | 92.3% | 97.1% | 106% | 99.7% | 101 | 106% | 51.4%
7 | CC(C)[C@H](CN)NC[C@H](C)NS(=O)(=O)c1ccc(C(C)(C)C)cc1 | 110% | 90.4% | 97.5% | 106% | 87.5% | 105% | 97% | 103% | 87.9% | 104% | 80.5% | 81.2% | 99.7% | 94.2% | 86.2% | 105 | 101% | 90.2%
8 | CCCCN(CCCC)CCCN=c1nc2c(c(N)n1-c1ccccc1)c(=S)n(-c1ccccc1)c(=S)n2-c1ccccc1 | -65.2% (active) | -53.4% (active) | -36.1% (active) | -60.2% (active) | -82% (active) | -86.5% (active) | -70.9% (active) | -100% (active) | -64.6% (active) | -71.1% (active) | -62.1% (active) | -90.6% (active) | -100% (active) | -100% (active) | -25% (active) | – | -100% (active) | -88.1% (active)
9 | Cc1cc(C)cc(NC(=O)Cn2nncc2CN2C(=O)CSC2=O)c1 | 118% | 110% | 101% | 110% | 106% | 92.5% | 110% | 110% | 89.5% | 96.3% | 99.9% | 101% | 103% | 99.7% | 107% | 108 | 110% | –
10 | COC(=O)C1(C)COP(=O)(NC23CC4CC(CC(C4)C2)C3)OC1 (stereo unspecified) | 114% | 95.6% | 107% | 113% | 97.7% | 100% | 106% | 106% | 102% | 93.9% | 111% | 99.7% | 105% | 100% | 108% | – | 102% | 102%
11 | CCN(CC)CCCCCCCNc1cc(OC)cc2c(C)ccnc12 | 73.2% | 68.9% | 67.2% | 97.5% | 21.1% | 94.9% | 52.6% | 20.6% | 72.4% | 78.6% | 53.6% | 82.6% | 98.6% | 88.6% | 70.9% | 90.9 | 89.9% | –
12 | C/C(=N\NC(=S)Nc1ccccc1)c1ccccn1 | 13.7% | 33.5% | 11.8% | 35.6% | 33.5% | 40% | 15.7% | 9.49% (active) | 64.1% | 17.2% | 28.7% | 40.2% | 59.6% | 35% | 6.94% (active) | – | 29.7% | 18.7%
13 | O=C(Nc1ccc(OS(=O)(=O)c2ccc(F)cc2)cc1)C12CC3CC(CC(C3)C1)C2 | 36.3% | 12.3% | 72.4% | 100% | 54.4% | 74.9% | 90.2% | 78.2% | 75.8% | 60.2% | 31.3% | 71.9% | 82.9% | 39.4% | 33.7% | 40.6 | 37.3% | –
14 | COc1ccc(-c2[nH]nc(N)c2-c2cc(OC)c(OC)c(OC)c2)cc1 | -23.7% (active) | -8.96% (active) | 7.81% (active) | 38.8% | 64.2% | 4.97% (active) | 1.08% (active) | -28.3% (active) | 25.6% | -9.45% (active) | 52.8% | 3.37% (active) | -69.2% (active) | 23% | 6.24% (active) | – | 3.55% (active) | 16.3%
15 | CCOC(=O)c1sc2nc(-c3cc4ccccc4o3)cc(-c3ccc(Cl)cc3)c2c1N | 71.6% | 42.4% | 112% | 112% | 101% | 104% | 81.2% | 103% | 91.9% | 112% | 103% | 148% | 222% | 96.8% | 105% | 109 | 99.7% | 110%
16 | COc1ccc2nc(NC(=O)/C(=C/c3cc(OC)c(OC)c(OC)c3)c3ccc(OC)c(OC)c3)sc2c1 | 73% | 96.6% | 90% | 91.9% | 93.4% | 104% | 81.6% | 84.4% | 103% | 89% | 74.4% | 101% | 101% | 102% | 96.3% | 113 | 101% | 87.1%
17 | C#CC[C@@H]1C[C@]2(C)[C@H]3CC=C4[C@H]5[C@@H](C)[C@H](C)CC[C@]5(C(=O)NCCCCN)CC[C@@]4(C)[C@]3(C)CC[C@H]2C(C)(C)[C@H]1OC(C)=O | -19.2% (active) | 5.75% (active) | 63.7% | 108% | 68.3% | 109% | 74.8% | 55.6% | 102% | 86.1% | – | 93.8% | 40% | 20.1% | -56.4% (active) | 30 | 38.3% | 12.2%
